Experimental data reported in PubChem BioAssay (NCI).
Several values for one entry are separate records, joined by “and”; a condition that tells them apart may be missing. Equal entries are not always repeated. About 83,000 compounds went through this panel and 20% of them were active in at least one assay; those are over-represented in the sample as a whole.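 The test compound was applied at a single concentration to cells in 96-well plates for 48 hours, and percent growth was recorded.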 Activity calls are given as the source filed them. Rule for the calls: active = growth percent below 10; inactive = the rest.

Experiments:
Assay in all cases: NCI-60 one-dose screen, 48 h (100 = growth as untreated, 0 = no growth, -100 = all killed)
Settings in all cases: 10 µM unless noted
NCI-H23 lung = tested on: NCI-H23 lung
NCI-H226 lung = tested on: NCI-H226 lung
NCI-H322M lung = tested on: NCI-H322M lung
HOP-62 NSCLC = tested on: HOP-62 NSCLC
HOP-92 NSCLC = tested on: HOP-92 NSCLC
NCI-H522 lung = tested on: NCI-H522 lung
786-0 renal = tested on: 786-0 renal
COLO 205 colon = tested on: COLO 205 colon
DU-145 prostate = tested on: DU-145 prostate
K-562 leukemia = tested on: K-562 leukemia
MALME-3M melanoma = tested on: MALME-3M melanoma
MDA-MB-231 breast = tested on: MDA-MB-231 breast
RXF 393 renal = tested on: RXF 393 renal
SF-268 CNS = tested on: SF-268 CNS
SF-295 CNS = tested on: SF-295 CNS
SF-539 CNS = tested on: SF-539 CNS
UACC-257 melanoma = tested on: UACC-257 melanoma
M14 melanoma = tested on: M14 melanoma
NCI-H460 lung = tested on: NCI-H460 lung
A549/ATCC NSCLC = tested on: A549/ATCC NSCLC

SMILES	growth (NCI-H23 lung)	growth (NCI-H226 lung)	growth (NCI-H322M lung)	growth (HOP-62 NSCLC)	growth (HOP-92 NSCLC)	growth (NCI-H522 lung)	growth (786-0 renal)	growth (COLO 205 colon)	growth (DU-145 prostate)	growth (K-562 leukemia)	growth (MALME-3M melanoma)	growth (MDA-MB-231 breast)	growth (RXF 393 renal)	growth (SF-268 CNS)	growth (SF-295 CNS)	growth (SF-539 CNS)	growth (UACC-257 melanoma)	growth (M14 melanoma)	growth (NCI-H460 lung)	growth (A549/ATCC NSCLC)
Cc1cc(O)c(C(C)C)cc1S(=O)(=O)O (tested in a mixture with another compound)	87.6% (inactive) and 13% (inactive) and 102% (inactive)	89% (inactive) and 43.4% (inactive) and 93.8% (inactive)	90.7% (inactive) and 24.7% (inactive) and 93.4% (inactive)	77.5% (inactive) and 33.1% (inactive) and 106% (inactive)	89.5% (inactive) and 6.59% (active) and 77.8% (inactive)	88.5% (inactive) and -20.5% (active)	87.2% (inactive) and 13% (inactive) and 116% (inactive)	124% (inactive) and -63.7% (active) and 103% (inactive)	120% (inactive) and 5.68% (active) and 115% (inactive)	111% (inactive) and 3.5% (active) and 104% (inactive)	99.7% (inactive) and 47.1% (inactive) and 93.1% (inactive)	107% (inactive) and 10.3% (inactive) and 90.1% (inactive)	97.3% (inactive) and 8.53% (active) and 118% (inactive)	101% (inactive) and 22% (inactive) and 109% (inactive)	101% (inactive) and 77.7% (inactive)	93.1% (inactive) and 4.98% (active) and 94.7% (inactive)	92.6% (inactive) and 40.4% (inactive) and 94.9% (inactive)	91.5% (inactive) and -39.1% (active) and 106% (inactive)		
NC(=S)NS(=O)(=O)c1ccc(N)cc1		96% (inactive)		96.7% (inactive)	103% (inactive)	102% (inactive)	105% (inactive)	108% (inactive)	125% (inactive)	103% (inactive)	96.6% (inactive)	117% (inactive)	101% (inactive)	107% (inactive)	94.7% (inactive)	98.7% (inactive)	101% (inactive)	106% (inactive)	109% (inactive)	101% (inactive)
c1ccc(N(c2ccccc2)c2ccccc2)cc1		104% (inactive)	97.6% (inactive)		112% (inactive)	95.9% (inactive)	97.9% (inactive)	113% (inactive)	113% (inactive)		93.8% (inactive)	120% (inactive)	122% (inactive)	106% (inactive)	92% (inactive)	104% (inactive)	104% (inactive)	100% (inactive)	111% (inactive)	99% (inactive)
COc1ccc2c(=O)cc(-c3ccccc3)[nH]c2c1	34.4% (inactive) and 16.5% (inactive)	57.3% (inactive) and 23.8% (inactive)	66.1% (inactive) and 56.9% (inactive)	30.1% (inactive) and 21.2% (inactive)	53.8% (inactive)	-20% (active) and -68.2% (active)	35.3% (inactive) and -14.1% (active)	-19.6% (active) and -7.06% (active)	15% (inactive) and 19.1% (inactive)	9.54% (active) and -12.9% (active)	40.7% (inactive) and 47.9% (inactive)	29.9% (inactive) and 29.1% (inactive)	7.41% (active)	45.3% (inactive) and 43.1% (inactive)	-8.08% (active) and 2.52% (active)	-5.99% (active) and -23.9% (active)	65.2% (inactive) and 30.5% (inactive)	4.76% (active) and 0.39% (active)		22.6% (inactive) and 13.9% (inactive)
Cc1ccc(-c2noc(CC(=O)c3ccc([N+](=O)[O-])cc3)n2)cc1	95.9% (inactive)	92.9% (inactive)	105% (inactive)		101% (inactive)	95.2% (inactive)	99.6% (inactive)	109% (inactive)	101% (inactive)	89.1% (inactive)	110% (inactive)	104% (inactive)	102% (inactive)	95.6% (inactive)	99% (inactive)	98.2% (inactive)	107% (inactive)		103% (inactive)	94.6% (inactive)
COc1cc(C(=O)N/N=C/c2ccc(N(C)C)cc2)cc(OC)c1OC	19.4% (inactive)	71.9% (inactive)		49% (inactive)	46.8% (inactive)		42.2% (inactive)	-25.7% (active)	0.807% (active)	14% (inactive)		30.2% (inactive)	26.4% (inactive)	57.6% (inactive)	19.1% (inactive)	14.1% (inactive)	43.2% (inactive)	6.72% (active)	3.54% (active)	18.4% (inactive)
